Data reported in the supplement of paper PMC12632987.
The full ranking holds about 4,500 sequences; the median of “median log2 fold change of GCK-ALFA target abundance (FLAG IP / Myc IP barcode read proportion)” is about 0.078, and the lowest 2% start at about -0.6. This excerpt belongs to a sample that is enriched for the lowest values.

B1: GBRAP_128_3486 (protein)
chain: STEEVVAKTKELMEKIKNSSLEEVEEIARELVELLGQADPESREAATEVILEKLKELSAEKLEILADVLRERQPELDPFGAEQAAEIQVEALNEAEEKEE
B2: GBRAP_52_6313 (protein)
chain: MREEMRAQAEELLALMLAGDRDGARALAEELVATLSEEELLLLAEELAKLSETLNAEELDKAMELLEILEDVMEEAGVDERVIAEIRGIVITAIYKAEQK
B3: GBRAP_52_6312 (protein)
chain: MHERMRELAEELLELMLAGDREGARALAREIVATLSEEELLLLAEELAELAEELDEEELEKAAELLFILEDEMEAAGVDERVIAEMLGIIITAIYKAEQK
B4: GBRAP_96_7095 (protein)
chain: MLEEAKKLVKELIKALDTDPEKAEELAKKLLEFPVEVVTEALVEVVKKPEDAAKIAKLLLKLGDEKAEEVLLEAAEKAPGDISKAIIDAMEAYEKEQEAA
B5: GBRAP_128_3565 (protein)
chain: STAELVAEARALLAAIKAADAEEARALAERLADLIAAASPEARAAIVETILARLPELTAEQLDILADVFAARRATADPAVAEALAEIQVEALNVREEKEE
B6: GBRAP_14_3799 (protein)
chain: MEEREKAIEEITEETLEILEEILADAPEEVRERVLELVEEARERIIKEKLSPDEIAELEDELLEEVAKILADAPPEVRAQVLAAISVGMGEIILEVEELE
B7: GBRAP_160_4163 (protein)
chain: MEEAEELIKEVEEETKEAIELIEGESIEQRKVIIAGHFGVIIMTLFESDVVSDEVVDFAVELRDELVKWIDENPDASLEEIKKKIKEAEKKIKEKIKKDA
B8: GBRAP_35_5613 (protein)
chain: EDVQLAVDSFVDMAEAIIELIPEIDDETLAALAQSLIKFAKSLLKEEKNNKEALEKIKEAMEKLLEALKKYRSDNPLIQKVAKEVQEVIKEAEKAIKEVK
B9: GBRAP_52_5915 (protein)
chain: MSAELEAKLDEMLAAVKAGKLEEARAIAREIVESLDDEELRELVELFAERVRAAPLEDLPAWWRLAEILAEELEEAGKDEVLADDLLNRTAAAIYEKLQA
B10: GBRAP_160_4375 (protein)
chain: SEELKELIKEIEELKKEFEELAKDLSPEEVKILAKGVLSEIAALVFENEAVSEETKDKIMEIIDKALEELDKLKDASPEEIVAVTTEAVNEIIELIKKEI
B11: GBRAP_14_3854 (protein)
chain: MEKLIAAVKKTAEAAIEFAKELLPEHAEEVGKKIKELAEKIIEKIKKENLNKEEVAELIRKMAEELGKFIKEKGYASDEEIAAFKAFIENEALLELEKVE
B12: GBRAP_52_5907 (protein)
chain: MKEELEKILNEIIEAVKAGKLEEARKIARELAEKYDDETLEEFIELFAEMVLEAPEEDLPYYWKAAEILAEEFEREGKDEVLADLLLSRTAAAIYEKLQR
B13: GBRAP_26_5463 (protein)
chain: MDEAFRAALDAVDAAAATLPNPNAAAAVTAEAATVLEELEEAIEAGEDIAAAVAAARDELLAAARAIGEEEGLPAATIAAMEATLTAIFDALEAALKAAA
B14: GBRAP_26_5467 (protein)
chain: MDAAFAAARDRIDAIAAKLPDPRAAAALRALADTELLELEERIEAGEDIDAAVDAARDAFLAEAREILEDAGLPEELIAKTLAEFEAVFDDLRAALKAAQ
B15: GBRAP_52_6357 (protein)
chain: KLEEALALLERALEAMLAGREDEARAILREIVETYDDETILAAFERLAEKILGKSVEEAEAFLDLALLLADVMDELGRDEAVGDEIEAIAAKAYMTVLEK
B16: GBRAP_160_3973 (protein)
chain: SEEVEELKKEIKELFDEAKKLIEGESYEERLTIIKVMVGDILLLADENPLISDEVEDKIDEIGDELIETIEKNPDLTDEEIKKLIDEAEEKILKTIDEAF
B17: GBRAP_43_5767 (protein)
chain: SKELVEGAFETAILLLEDPSISEETKVKAIIAAMELAADEGYVDKELLEKVVELAGKTLSKESLEKILKAAKKLAKEYPESKEAFEEAAKKLEEAIAKKE
B18: GBRAP_64_6486 (protein)
chain: EEEIKKLHEETLKQAKKLVELLKDSSEELQKQAKEVLELIEKSKEASLEEAAKLLAEAAKLLNELLKSPELTEEQKDQVAETLDLVSELLWLVVEKELEK
B19: GBRAP_52_5904 (protein)
chain: MREELRAQVEEMLALVRAGDLEGARALAREIAETLNDEELRLLIEEVAALVREAPLEELPAWWRLAEIMAEAFEEAGKDEVLADDLLAATAAAIHERLQR
B20: GBRAP_184_5166 (protein)
chain: MIKEFEIKIENVEEAKEKIEEIKKEVEGLKAELYVIVETKELTVEIAKAILEGLKEMKEKGYVTSITVEFTGKIDEETLDVAVKLADEAGVKLVIAIDEE
B21: GBRAP_139_3707 (protein)
chain: SALEELIAEARRLTREMREDPEAALEALVELLLSVSEEELEVLVEAIAEELSRLPLDEAEELADRLLELVEERFKDEDKIDIVEAVLNGALARKAAEEEA
B22: GBRAP_128_3416 (protein)
chain: ADAALVAKAKELLEKMKTADAATAAALADEIAALIAAADLETAEAIAEVIEEELPKLTAEQLDILADALRAALPAASPEKAEILAGVLVDALNEAEEKEE
B23: GBRAP_26_5474 (protein)
chain: VEEEVEAALKEMEKLLKELLDPETAAAATASAFTIVEEAVEEMKKNAKDKEKLKKAAEKAVKEIAADLETLGVDADTRAKIVAKAKAELEKIVKAIEKEA
B24: GBRAP_160_4004 (protein)
chain: SEKIEKLIKEIEELVEETIEWMEGLSPEERLTLVRGTVGEIIQLAIESEEVSDESEEKIAELGDETIERVEENKDASLEVWKEILEEFLEKVKKILKEDE
B25: GBRAP_137_3676 (protein)
chain: SKVEIEIKEEDGLVEITVTVYDPEKAEETEEKLLDIAHEVGALAVAIKRNEDGSLEITIVVPEEKGEEAEKKVLELAKEYDEVIIKKEKDGKTEEEVIKK
B26: GBRAP_35_5582 (protein)
chain: DDVEIILETARDFAEAAIEALKGDDLEEAIRMTEAFVRAAELAIEDLKNDLEALKELAKLLEEVLKAAKEYASDNPEMQKNIERLEELLKRAKELAKKVE
B27: GBRAP_166_4971 (protein)
chain: MQEELVEEFKKYIDELAEKMKTANHEEKLELLAEAAEKLKELIEKGLSDEDLKELIEYLIKKAKEVGISTSEVYGALTIIADLNEEQIDILEEAIKKVEK
B28: GBRAP_106_2558 (protein)
chain: SKKETAEKIYKEMLEEAKKEIAEHEAWLAKHRSQLTPEEIRAINQYLRDYLVAKLLRKMIEAGIITKEEAKEILEEVRKRKDLDPLEALEYAGKLVLEKI
B29: GBRAP_78_6731 (protein)
chain: ELEKLLEEAIKVASEAAKLAVKQASNEVIAEIVEALSHLEEALELVEEGGEKEEILEELEKALEHLKEALKLLPESLTEIKKLLEEAIKLVEEAIKEVKK

Target: GABARAP, O95166
Assay: median log2 fold change of GCK-ALFA target abundance (FLAG IP / Myc IP barcode read proportion) (log2 ratio); each designed protein is fused to an ALFA-tag nanobody in HEK293 cells to bring the named protein to FLAG-tagged glucokinase (GCK); Myc marks an untargeted standard; higher = target protein stabilised (more abundant)
Conditions: target protein: 3xFLAG-MCP-GCK-ALFA reporter; HEK293 landing pad (RPLP)
In short: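 The readout is target abundance, the per-binder median log2 ratio of FLAG to Myc barcode read proportions. It came from HEK293 landing-pad cells carrying a recombined ALFA-nanobody-fused binder library, induced with 2 μg mL^−1 doxycycline and transfected with a plasmid for a FLAG-tagged target and a Myc-tagged standard. After 48 h, lysates were immunoprecipitated with anti-FLAG and anti-Myc, and circular RNA barcodes were reverse transcribed, amplified and sequenced. Each barcode needed a proportion of at least 10^−7 in both replicates and each binder at least 3 barcodes per replicate, a pseudocount of 10^−6 was added, and the replicates were pooled.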

Sequence of GABARAP, O95166 (O95166 whole entry, the tested form may be a part): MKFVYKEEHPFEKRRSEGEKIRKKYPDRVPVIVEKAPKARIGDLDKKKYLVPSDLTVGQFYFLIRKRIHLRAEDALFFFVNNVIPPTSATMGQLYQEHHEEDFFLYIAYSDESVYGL

Binder	median log2 fold change
B1	0.224
B2	-0.0291
B3	-0.795
B4	0.344
B5	0.318
B6	-0.611
B7	0.215
B8	-0.07
B9	-0.669
B10	0.194
B11	0.381
B12	-0.881
B13	0.261
B14	0.199
B15	-0.492
B16	-0.605
B17	0.243
B18	0.19
B19	-0.644
B20	0.0333
B21	-0.0884
B22	0.247
B23	0.241
B24	-0.827
B25	0.249
B26	0.182
B27	-0.0848
B28	-0.711
B29	0.0787
